Measurements: the supplement of paper PMC3545927
Some of the results follow. The hit rate among all sequences tested is not known here.

B1: HC1985 (peptide)
chain: CALVCCSMSYAGNASASA
B2: HC970 (peptide)
chain: CAHGPTPLLYAGNASASA
B3: FS-2258 (peptide)
chain: CARFKKNAGLAGNASASA
B4: FS-2933 (peptide)
chain: CARGKRELRMAGNASASA
B5: HC1521 (peptide)
chain: CAAACRAAGLAGNASASA
B6: FS-1950 (peptide)
chain: CARGKREAGLAGNASASA
B7: FS-2209 (peptide)
chain: CARGKRFRPRAGNASASA
B8: HC171 (peptide)
chain: CADVKFPGGGAGNASASA
B9: HC464 (peptide)
chain: CACLVDYPYRAGNASASA
B10: FS-1056 (peptide)
chain: CAQKGRKPRDAGNASASA
B11: FS-1242 (peptide)
chain: CAPKRRKPRVAGNASASA
B12: FS-838 (peptide)
chain: CAPCRRKPRDAGNASASA
B13: FS-1575 (peptide)
chain: CATRGRQPRVAGNASASA
B14: FS-752 (peptide)
chain: CACSRRKPRDAGNASASA
B15: FS-451 (peptide)
chain: CAKMQRAPRDAGNASASA
B16: FS-1549 (peptide)
chain: CAPPGRMCRVAGNASASA
B17: HC2042 (peptide)
chain: CAVVQCSMSYAGNASASA
B18: HC1371 (peptide)
chain: CASMSYSWTGAGNASASA
B19: HC2066 (peptide)
chain: CAVVCCSMMYAGNASASA
B20: HC2328 (peptide)
chain: CAEWPCHRPSAGNASASA
B21: HC1149 (peptide)
chain: CALRDIWDWIAGNASASA
B22: HC322 (peptide)
chain: CAMMNWSPTTAGNASASA
B23: HC1643 (peptide)
chain: CALDLSGWFTAGNASASA
B24: HC1591 (peptide)
chain: CAQALDCEIYAGNASASA
B25: FS-629 (peptide)
chain: CATDDDFERSAGNASASA
B26: FS-880 (peptide)
chain: CATKDRKRRSAGNASASA
B27: FS-909 (peptide)
chain: CAKRGREFRIAGNASASA
B28: FS-1021 (peptide)
chain: CAKRGRKRRSAGNASASA
B29: FS-727 (peptide)
chain: CATKDNFKRSAGNASASA
B30: FS-1093 (peptide)
chain: CATKADKRRSAGNASASA
B31: FS-2198 (peptide)
chain: CARVTRYSNIAGNASASA
B32: HC2126 (peptide)
chain: CAEMVVCCSMAGNASASA
B33: HC42 (peptide)
chain: CATTPGSGSWAGNASASA
B34: HC2111 (peptide)
chain: CADDVVCCSMAGNASASA
B35: FS-2158 (peptide)
chain: CARMRRHHHHAGNASASA
B36: HC1775 (peptide)
chain: CAMEECSQHHAGNASASA
B37: FS-2337 (peptide)
chain: CARHRRHHHQAGNASASA
B38: FS-2680 (peptide)
chain: CARHRKHSPQAGNASASA
B39: FS-2656 (peptide)
chain: CAREKKAALEAGNASASA
B40: FS-1209 (peptide)
chain: CAHPKQEKRSAGNASASA
B41: FS-950 (peptide)
chain: CAQAGRSRKEAGNASASA
B42: FS-2864 (peptide)
chain: CAHPKRAVREAGNASASA
B43: FS-1009 (peptide)
chain: CAHPHRQRKEAGNASASA
B44: FS-1010 (peptide)
chain: CAHRSRKAKEAGNASASA
B45: FS-1138 (peptide)
chain: CALTERTKREAGNASASA
B46: FS-795 (peptide)
chain: CAHPHRTKREAGNASASA
B47: HC1328 (peptide)
chain: CALTESTLSTAGNASASA
B48: HC839 (peptide)
chain: CAVPHPNIEEAGNASASA

Target: furin, P09958
Sequence (P09958 whole entry): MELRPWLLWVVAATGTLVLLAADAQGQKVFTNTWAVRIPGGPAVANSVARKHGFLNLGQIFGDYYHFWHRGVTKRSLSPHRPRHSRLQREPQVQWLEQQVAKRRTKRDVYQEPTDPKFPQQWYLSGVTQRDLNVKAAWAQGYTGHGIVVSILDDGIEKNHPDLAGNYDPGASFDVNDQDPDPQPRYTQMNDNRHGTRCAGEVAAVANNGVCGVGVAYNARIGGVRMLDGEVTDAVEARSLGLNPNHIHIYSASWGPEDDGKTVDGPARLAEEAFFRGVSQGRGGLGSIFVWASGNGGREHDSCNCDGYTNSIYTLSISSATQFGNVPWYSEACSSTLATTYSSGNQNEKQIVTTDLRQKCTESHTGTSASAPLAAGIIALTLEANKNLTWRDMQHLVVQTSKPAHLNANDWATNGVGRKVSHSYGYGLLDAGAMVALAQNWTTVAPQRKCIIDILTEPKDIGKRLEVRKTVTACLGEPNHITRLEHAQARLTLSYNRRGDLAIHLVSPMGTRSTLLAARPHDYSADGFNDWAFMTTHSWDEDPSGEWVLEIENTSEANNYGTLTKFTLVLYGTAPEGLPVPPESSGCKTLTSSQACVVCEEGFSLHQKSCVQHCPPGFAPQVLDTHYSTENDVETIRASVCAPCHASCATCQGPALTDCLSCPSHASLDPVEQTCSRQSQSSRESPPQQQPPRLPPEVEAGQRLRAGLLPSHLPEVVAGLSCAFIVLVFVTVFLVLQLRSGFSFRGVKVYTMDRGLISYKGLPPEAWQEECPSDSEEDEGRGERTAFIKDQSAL
Test: furin cleavage Z-score vs untreated control; higher = more cleavage, active = 3.5 or more, inactive = 1 or less, 8 variable residues between constant flanks
How it was run: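 Furin cleavage was scored on 8-mer peptides joined to a cDNA oligonucleotide and bound to magnetic beads at the N-terminus. Digestion with purified furin (1:10 enzyme:substrate, 0.01 ml, 50 mM HEPES pH 7.5, CaCl2, NaCl) lasted 7.5, 15 or 30 min. Freed DNA was tagged with adapters by PCR, sequenced and counted; the cleavage Z-score is the lowess-adjusted log count versus furin-free reactions, scaled by median absolute deviation.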

Sequence	furin cleavage Z-score (7.5 min)	furin cleavage Z-score (15 min)	furin cleavage Z-score (30 min)
B1	-0.475 (inactive)	-0.242 (inactive)	0.0858 (inactive)
B2	-1.77 (inactive)	-1.23 (inactive)	-0.927 (inactive)
B3	0.96 (inactive)	-0.927 (inactive)	0.128 (inactive)
B4	7.15 (active)	8.97 (active)	10 (active)
B5	-0.658 (inactive)	-1.9 (inactive)	-0.337 (inactive)
B6	10.7 (active)	12 (active)	9.85 (active)
B7	-0.464 (inactive)	0.0565 (inactive)	0.308 (inactive)
B8	-0.433 (inactive)	-1.81 (inactive)	-2.39 (inactive)
B9	-1.54 (inactive)	-2.22 (inactive)	0.308 (inactive)
B10	15 (active)	14.9 (active)	10.2 (active)
B11	8.95 (active)	11.6 (active)	8 (active)
B12	14.7 (active)	14.2 (active)	11.5 (active)
B13	0.424 (inactive)	0.857 (inactive)	1.04
B14	11.2 (active)	11.6 (active)	9.05 (active)
B15	-0.25 (inactive)	-0.389 (inactive)	-0.0248 (inactive)
B16	0.819 (inactive)	0.646 (inactive)	1.21
B17	0.93 (inactive)	0.804 (inactive)	0.223 (inactive)
B18	-1.4 (inactive)	-0.78 (inactive)	-0.275 (inactive)
B19	0.37 (inactive)	-1.1 (inactive)	-0.477 (inactive)
B20	2.33	0.752 (inactive)	0.743 (inactive)
B21	-0.31 (inactive)	1.9	1.08
B22	-3.83 (inactive)	0.346 (inactive)	-1.29 (inactive)
B23	1.07	0.845 (inactive)	-0.793 (inactive)
B24	-1.45 (inactive)	0.168 (inactive)	-0.351 (inactive)

Sequence	furin cleavage Z-score (7.5 min)	furin cleavage Z-score (15 min)	furin cleavage Z-score (30 min)
B25	-0.626 (inactive)	-1.72 (inactive)	0.0381 (inactive)
B26	13.4 (active)	13.2 (active)	8.6 (active)
B27	0.58 (inactive)	-0.852 (inactive)	-0.651 (inactive)
B28	13.5 (active)	12.1 (active)	11.2 (active)
B29	2.99	1.62	3.93 (active)
B30	1.16	-0.227 (inactive)	0.33 (inactive)
B31	-0.808 (inactive)	-0.0709 (inactive)	0.615 (inactive)
B32	-1.21 (inactive)	-1.21 (inactive)	0.778 (inactive)
B33	-0.496 (inactive)	-0.533 (inactive)	-0.629 (inactive)
B34	-0.752 (inactive)	0.00684 (inactive)	-0.0395 (inactive)
B35	2.42	4.46 (active)	5.23 (active)
B36	1.05	-0.421 (inactive)	0.321 (inactive)
B37	2.13	3.45	4 (active)
B38	0.00638 (inactive)	0.0202 (inactive)	-0.323 (inactive)
B39	-1.1 (inactive)	1.19	0.78 (inactive)
B40	-0.192 (inactive)	1 (inactive)	1.55
B41	0.322 (inactive)	-1.35 (inactive)	0.565 (inactive)
B42	8.59 (active)	8.52 (active)	7.41 (active)
B43	2.12	4.93 (active)	2.5
B44	1.54	0.417 (inactive)	1.2
B45	12.3 (active)	13 (active)	9.22 (active)
B46	11.5 (active)	12 (active)	10.4 (active)
B47	-0.00854 (inactive)	0.199 (inactive)	1.01
B48	0.645 (inactive)	-1.08 (inactive)	0.089 (inactive)
